Source: PubChem BioAssay
RE007 growth inh: less growth of the S. pombe RE007 Vpr strain. actives 0.21% (n = 360,000). S. pombe RE007 Vpr strain, BacTiter-Glo ATP luminescence, 24 h. Potency, µM (series often up to 92.2 µM), without a hit: at the highest dose activity change, negative = less growth, hits mostly inhibitors; active = well fitted falling curve with a large enough effect; inconclusive = small, poorly fitted or top-dose-only effect; inactive = no such curve, though single readings can be large or run the other way; also: potency is read from the fitted curve at half-maximal effect; % is scaled to controls: 0 for no effect and ±100 for the full control effect; nearly all actives have a fitted effect of over 50% in size
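Fission yeast strain RE007, carrying one chromosomally integrated HIV-1 vpr copy, was seeded at OD 0.01 in PMG+AL medium with 23 nL pinned compound. After 24 h at 30 °C and 99% humidity, viability was read by BacTiter-Glo luminescence.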
FBPA Giardia inh: blocks Giardia fructose-bisphosphate aldolase activity; A8B2U2; purified Giardia FBPA; Potency, µM (doses to about 59.6 µM), inactives show top-dose activity, negative = inhibition, hits mostly inhibitors; actives 0.71% (n = 290,000); AID 2451; also: potency is read from the fitted curve at half-maximal effect; % is scaled to controls: 0 for no effect and ±100 for the full control effect; nearly all actives have a fitted effect of over 55% in size
Target sequence (A8B2U2 whole entry, looked up): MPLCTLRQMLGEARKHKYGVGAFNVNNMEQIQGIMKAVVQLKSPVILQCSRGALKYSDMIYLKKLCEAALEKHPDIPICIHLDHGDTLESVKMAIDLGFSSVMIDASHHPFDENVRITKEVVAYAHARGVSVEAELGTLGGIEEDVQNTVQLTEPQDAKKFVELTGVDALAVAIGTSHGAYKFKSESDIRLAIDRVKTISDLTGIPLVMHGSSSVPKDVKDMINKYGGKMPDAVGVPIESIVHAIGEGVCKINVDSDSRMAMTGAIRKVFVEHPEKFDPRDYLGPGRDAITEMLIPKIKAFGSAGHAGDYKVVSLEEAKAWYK
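40 nM FBPA preincubated 10 min at RT with compound (up to 57.5 uM final), then substrate plus GAPDH/TPI/NAD/arsenate coupling and diaphorase/resazurin added. Fluorescence read after 20 min at RT, 525/598 nm.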
CHX counter: affects cycloheximide protein synthesis inhibition readout, counter-screen; cell reporter, cycloheximide protein synthesis inhibition counterscreen; max response, %; actives 12% (n = 300,000); AID 2314; in the data active = max response mostly above about 13%, no sharp cut-off; inactive = mostly below about 14%; also: read at 38.3 µM for the half of the compounds with a filed dose; 0% is about no effect
TbPYK inhibitor: inhibitors of Trypanosoma brucei pyruvate kinase; Q57TT1; TbPYK enzyme, Kinase-Glo Plus ATP luminescence, 45 min; Potency, µM (titrated, usually from 76.8 µM), without a hit: at the top dose activity, negative = inhibition, usual class: inhibitors; actives 0.12% (n = 410,000); also: potency is read from the fitted curve at half-maximal effect; % is scaled to controls: 0 for no effect and ±100 for the full control effect; nearly all actives have a fitted effect of over 50% in size
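Enzyme and substrate buffer are dispensed first and compound is pin-transferred. ADP at 130 uM final then starts the reaction, which runs 45 min at room temperature. Detection reagent is added for 10 min before luminescence is imaged.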
LmPK inh: blocks Leishmania mexicana pyruvate kinase activity. purified LmPK, Kinase-Glo ATP luminescence, 1 h. Potency, µM (highest dose often 57.5 µM), without a hit: top-dose activity change, negative = inhibition, actives largely listed as inhibitors. actives 0.37% (n = 290,000). AID 1721; also: potency is read from the fitted curve at half-maximal effect; % is scaled to controls: 0 for no effect and ±100 for the full control effect
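In 50 mM imidazole pH 7.2 with 7 mM MgCl2, LmPK (0.1 nM) turned over PEP (0.5 mM) and ADP (0.1 mM) for 1 h at room temperature. Luciferase read-out of ATP.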
Shiga inhibitor: inhibitors of Shiga toxin in Vero cells; Vero cells, Shiga toxin protein synthesis inhibition reporter; inhibition, % at 38.7 µM; actives 9.2% (n = 290,000); in the data active = inhibition mostly above about 28%, no sharp cut-off; inactive = mostly below about 43%; also: 0% is about no effect
Numbers without * were called inactive; [ ] = another dose, or the depositor's remark. This is one part of a sample in which hits are shown more often than they occur. Unless noted, calls follow the shape of the dose curve; as a rule, active = well fitted curve in the direction sought with a large enough effect; inconclusive = small, poorly fitted or top-dose-only effect, or another doubt; inactive = no such curve, though single readings can be large; an effect the other way counts as inactive or inconclusive.

CC1(Cc2ccccc2Cl)C(=O)Nc2c(Cl)ccc(Cl)c21 (stereo unspecified) was read as RE007 growth inh -3% and TbPYK inhibitor 0%.
COc1ccc(NC(=O)CN2C(=O)COc3ccc(S(=O)(=O)Nc4ccccc4)cc32)cc1 was read as TbPYK inhibitor -1%.
`O=C(OCC(=O)N1CCc2ccccc21)c1ccc(Br)o1` gave RE007 growth inh inconclusive and TbPYK inhibitor 0%.
CCOC(=O)/C(C#N)=C1/C(=O)N(Cc2ccccc2)c2ccccc21 was read as RE007 growth inh -9%, FBPA Giardia inh 10µM*, CHX counter -1, TbPYK inhibitor -1%, LmPK inh -7% and Shiga inhibitor -4.
Cc1ccc(Nc2nc(-c3sc(NC(=O)c4ccco4)nc3C)cs2)cc1 was read as RE007 growth inh 5%, FBPA Giardia inh -22%, CHX counter 20*, TbPYK inhibitor -19%, LmPK inh -4% and Shiga inhibitor 36.
Screening Cn1ccc(-c2cc(C(=O)O)c3ccccc3n2)n1 returned RE007 growth inh -2%, FBPA Giardia inh inconclusive, CHX counter -3, TbPYK inhibitor -6%, LmPK inh 3% and Shiga inhibitor -7.
For CN1CCN(/N=C/c2ccc(N(C)c3ccccc3)cc2)CC1 the results were RE007 growth inh 2%, FBPA Giardia inh 0%, CHX counter 34*, TbPYK inhibitor 5%, LmPK inh -1% and Shiga inhibitor 59*.
NC1=Nc2ccccc2Oc2ccccc21 was read as RE007 growth inh 11%, FBPA Giardia inh -2%, CHX counter 0, TbPYK inhibitor 0%, LmPK inh 0% and Shiga inhibitor -3.
`CC(=O)c1ccc(NC(=O)Cc2ccsc2)cc1` gave RE007 growth inh -14%, FBPA Giardia inh 4%, CHX counter 30*, TbPYK inhibitor -3%, LmPK inh 2% and Shiga inhibitor 69*.
For O=c1c2ccc([N+](=O)[O-])c3cccc(c32)c2nc3ccccc3n12 the results were CHX counter -1, LmPK inh -2% and Shiga inhibitor 13.
`CCCCOCCCNC(=O)C[C@@H]1C[C@@]2(C(=O)OCC)CCCC=C2N(CCc2ccc(OC)c(OC)c2)C1=O` gave RE007 growth inh -3%.
Screening CN1/C(=C\C(=O)c2cccnc2)C(C)(C)c2ccccc21 returned RE007 growth inh 9%, FBPA Giardia inh -5%, CHX counter 15*, TbPYK inhibitor -3%, LmPK inh -1% and Shiga inhibitor 24.
`CCCCC1CCC(c2nc(-c3cccnc3)no2)CC1` (stereo unspecified) gave RE007 growth inh 8%, FBPA Giardia inh 0%, CHX counter 15, TbPYK inhibitor 0%, LmPK inh 16% and Shiga inhibitor -16.
Screening Cc1ccccc1CNC(=O)CCc1ccccc1 returned RE007 growth inh -15%, FBPA Giardia inh 4%, CHX counter 18*, TbPYK inhibitor 6%, LmPK inh -1% and Shiga inhibitor 35.
For COc1ccccc1C(=O)N/N=C(\C)c1ccc(NC(=O)Cc2ccccc2)cc1 the results were RE007 growth inh 24%, CHX counter 2, TbPYK inhibitor -7%, LmPK inh 1% and Shiga inhibitor 17.
Screening O=C(Nc1cccc(C(=O)N2CCN(c3ccc(Cl)cc3)CC2)c1)c1nsc2ccccc12 returned TbPYK inhibitor 3%.
Screening CCCCOc1cccc(C(=O)N(Cc2sccc2C)C2CCS(=O)(=O)C2)c1 (stereo unspecified) returned TbPYK inhibitor 3%.
CCOc1ccccc1C(=O)Nc1nnc(COC)s1 was read as RE007 growth inh -9%, FBPA Giardia inh 32%, CHX counter 21*, TbPYK inhibitor -3%, LmPK inh -2% and Shiga inhibitor 22.
For COc1cc(/C=C/c2ccc3cccc(O)c3n2)c(Br)cc1O the results were FBPA Giardia inh 7%, CHX counter 40*, LmPK inh -1% and Shiga inhibitor 93*.
`Cc1ccc2nc(-c3ccc(NC(=O)COCC(=O)O)cc3)sc2c1` gave RE007 growth inh 4%, FBPA Giardia inh 30%, CHX counter 56*, TbPYK inhibitor -27%, LmPK inh -1% and Shiga inhibitor 50*.
`Cc1ccc(/C(N)=N/OC(=O)CCc2ccccc2)cc1` gave RE007 growth inh -12%, FBPA Giardia inh 2%, CHX counter 33*, TbPYK inhibitor 2%, LmPK inh -1% and Shiga inhibitor 91*.
For Cc1cc2cc3c(cc2nc1SCC(=O)N1CCOCC1)OCO3 the results were RE007 growth inh 15%, CHX counter -5, TbPYK inhibitor 1%, LmPK inh 0% and Shiga inhibitor -6.
For CCN(CC)C(=O)COc1ccc(/C(C)=N/Nc2ncc(Cl)cc2Cl)cc1 the results were RE007 growth inh 6%, FBPA Giardia inh -11%, CHX counter 28*, TbPYK inhibitor -4%, LmPK inh 5% and Shiga inhibitor 66*.
Screening CC(C)CCNC(=O)c1cnc2sc(N3CCCCC3)nn2c1=O returned TbPYK inhibitor 0%.
N#Cc1nc(-c2ccco2)oc1N1CCCC1 was read as RE007 growth inh -1%, FBPA Giardia inh 1%, CHX counter 0, TbPYK inhibitor -1%, LmPK inh -1% and Shiga inhibitor -8.
`COc1ccc2cc(C(=O)NCc3ccccc3)c(=O)oc2c1` gave RE007 growth inh 2%, FBPA Giardia inh 4%, CHX counter 13*, TbPYK inhibitor 4%, LmPK inh -3% and Shiga inhibitor 43*.
For CC1=C(/C=C/C(=C/C=C/C(C)=C/C(=O)O)c2ccc(C)cc2)C(C)(C)CCC1 the results were FBPA Giardia inh -5%, CHX counter 61* and Shiga inhibitor 91*.
Screening C/C(=N\OCc1ccc(C#N)cc1)c1ccccc1 returned RE007 growth inh -2%, FBPA Giardia inh -2%, CHX counter 42*, TbPYK inhibitor 3%, LmPK inh -27% and Shiga inhibitor 70*.
`Cc1cc(C)cc(OCC(=O)N(Cc2ccco2)Cc2ccccc2Cl)c1` gave TbPYK inhibitor -3%.
